Measurements published in paper PMC4336329 (PLoS ONE, 2015).
Screen size: about 310,000 compounds; about 14,000 (4.5%) showed an effect of 50% or more. The effect is printed as a negative number. The list comes from a sample in which strong results are over-represented; it also holds similar structures and randomly drawn compounds.

Target: human ether-à-go-go-related gene (hERG) potassium channel (human, UniProt Q12809)
Test: primary screen, population patch clamp on CHO cells stably expressing hERG; higher = less effect of the substance
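Also: peak tail current of the secondary pulse compared with the same well before compound.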

human ether-à-go-go-related gene (hERG) potassium channel, sequence (Q12809 whole entry, looked up): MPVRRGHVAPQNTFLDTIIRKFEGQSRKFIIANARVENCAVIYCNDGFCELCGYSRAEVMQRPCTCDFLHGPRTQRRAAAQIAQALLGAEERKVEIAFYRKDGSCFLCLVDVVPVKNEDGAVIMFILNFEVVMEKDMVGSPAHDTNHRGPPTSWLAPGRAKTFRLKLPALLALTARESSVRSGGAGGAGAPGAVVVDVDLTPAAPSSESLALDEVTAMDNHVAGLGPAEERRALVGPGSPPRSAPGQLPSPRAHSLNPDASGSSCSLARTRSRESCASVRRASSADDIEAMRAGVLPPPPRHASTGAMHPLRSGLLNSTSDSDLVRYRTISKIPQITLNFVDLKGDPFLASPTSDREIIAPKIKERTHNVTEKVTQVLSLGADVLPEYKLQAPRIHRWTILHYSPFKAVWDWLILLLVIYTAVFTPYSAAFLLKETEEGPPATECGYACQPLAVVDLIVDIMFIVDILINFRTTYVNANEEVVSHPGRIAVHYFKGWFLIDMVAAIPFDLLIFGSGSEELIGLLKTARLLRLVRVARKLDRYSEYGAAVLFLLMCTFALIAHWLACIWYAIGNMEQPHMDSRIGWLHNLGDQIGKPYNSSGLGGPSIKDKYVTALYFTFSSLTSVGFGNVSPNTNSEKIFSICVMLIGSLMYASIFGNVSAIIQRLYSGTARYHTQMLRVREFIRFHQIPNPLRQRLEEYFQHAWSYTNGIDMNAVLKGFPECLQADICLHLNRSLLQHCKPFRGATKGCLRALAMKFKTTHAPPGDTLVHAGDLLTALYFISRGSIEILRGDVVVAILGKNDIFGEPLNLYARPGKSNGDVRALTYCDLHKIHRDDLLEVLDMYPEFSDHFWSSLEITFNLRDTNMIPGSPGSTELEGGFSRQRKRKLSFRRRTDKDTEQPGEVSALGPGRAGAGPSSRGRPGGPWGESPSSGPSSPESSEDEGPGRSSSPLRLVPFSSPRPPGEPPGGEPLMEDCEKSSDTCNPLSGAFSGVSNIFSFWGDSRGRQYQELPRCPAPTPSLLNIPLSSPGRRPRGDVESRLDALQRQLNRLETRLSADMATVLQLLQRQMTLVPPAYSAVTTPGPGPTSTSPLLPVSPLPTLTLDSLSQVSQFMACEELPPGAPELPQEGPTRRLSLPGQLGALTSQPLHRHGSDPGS

Structure (SMILES) | hERG current change (%, negative = inhibition) at 10uM [%]
CCOC(=O)c1sc2nc(C)nc(NC3CCC(O)CC3)c2c1C (stereo not shown) | 2.9
Cc1ccc(S(=O)(=O)N(C)C)cc1-n1c(SCC(=O)Nc2ccc(F)cc2Cl)nc2ccccc2c1=O | 0.00438
COc1ccc(Cl)cc1NC(=O)CN(C)C(=O)c1ccc(OCc2ccccc2)c(OC)c1 | 6.49
CCN(c1ccccc1)S(=O)(=O)c1cc2c(cc1C)n(C)c(=O)c(=O)n2C | -32
O=S(=O)(c1ccccc1)N1CCC(O)(CN2CCN(c3ccccc3)CC2)CC1 | 12.2
COc1ccc(C(=O)C2CCCN(Cc3ccc(C)s3)C2)cc1OC (stereo not shown) | -71.6
COc1ccc(C(C(=O)NC(C)(C)C)N(C(=O)CNC(=O)c2cccs2)c2ccc(NC(C)=O)cc2)cc1OC (stereo not shown) | 10.4
CC1(c2ccccc2)NC(=O)N(CC(=O)NNC(=O)c2ccccc2)C1=O (stereo not shown) | 21.3
O=C(CSCc1ccccn1)Nc1ccccc1 | 1.85
Cc1ccc(C(=O)Nn2cnnc2)cc1Cl | 16.3
O=C(Nc1ccc2ccccc2c1)/C(=C/c1cccc(Br)c1)NC(=O)c1ccco1 | -68.6
CC(C)(C)c1ccc(C(=O)NCc2ccc(Cl)cc2)cc1 | 12.6
CCOC(=O)c1cnc(SC)nc1Oc1cccc(NC(=O)c2ccc(C)cc2)c1 | 11.4
O=S(=O)(NCc1cn2ccsc2n1)c1cccs1 | 15.6
CCOC(=O)c1nnn(-c2nonc2N)c1CN(CC)CC | -7.44
NC(=O)C1CCN(C(=O)c2cc(S(=O)(=O)N3CCOCC3)c(Cl)cc2Cl)CC1 | 8.61
COC(=O)c1cccc(NC(=O)C23CC4CC(C2)CC(n2cncn2)(C4)C3)c1 | -25.4
CCC(C(=O)NC1CC1)n1nc(C)c2c(C)n(-c3ccccc3)nc2c1=O (stereo not shown) | 8.02
COC(=O)CCSc1cc([N+](=O)[O-])cc2c1c(C1OCCS1)nn2-c1ccccc1 (stereo not shown) | 3.61
O=C1CC(O)(C(F)(F)F)Oc2c1ccc1ccccc21 (stereo not shown) | 7.95
COc1ccccc1N1CCN(C(=O)CSc2ncccc2-c2nc3ccccc3[nH]2)CC1 | -23.7
C/C=C/C1=CC(=O)C[C@H](c2ccc(Cl)cc2)C1 | -63.9
N#Cc1ccc(COC(=O)c2ccc3c(c2)OCO3)cc1 | -27.4
CCCn1c(=O)[nH]c(=O)c2c1nc(-c1ccc(OC)c(Br)c1)n2CCOC | -20.1
CCCNC(=O)C1CCN(c2nc(C)cc(C)n2)CC1 | 0.749
COc1ccccc1OCC(=O)N1CCCC(N2CCN(c3ccc(F)cc3)CC2)C1 (stereo not shown) | -52.9
COc1ccc(C(=O)NCCc2c[nH]c3ccccc23)cc1S(=O)(=O)N1CCCCC1C (stereo not shown) | -12
O=c1c2ccccc2c(C=NCCc2ccccc2)c(O)n1Cc1ccccc1 | -5.61

Structure (SMILES) | hERG current change (%, negative = inhibition) at 10uM [%]
O=C(NCCc1ccccc1)c1ccc(Cl)c([N+](=O)[O-])c1 | -27.2
COC(=O)c1sc2nc(SCC(=O)N(C)c3ccccc3)n(N)c(=O)c2c1C | 27.4
Cc1nnc(NCCc2ccccc2)c2ccccc12 | -18.1
O=C(C[n+]1cccc2ccccc21)c1ccc([N+](=O)[O-])cc1.[Br-] | -72.4
NC(=O)NC(=O)CSc1nc2cc([N+](=O)[O-])ccc2n1-c1cccc(C(F)(F)F)c1 | -57.7
O=C(NCCS(=O)(=O)NCc1ccc(F)cc1)c1ccc2c(c1)OCO2 | -39.8
CN(Cc1ccccc1)S(=O)(=O)c1ccc(Cl)c(C(=O)NCCc2ccccn2)c1 | -61.8
COc1ccccc1NC(=O)CCSc1nnc(-c2ccncc2)o1 | -2.96
O=C(CSCc1ccc([N+](=O)[O-])cc1)NC1CCCCCC1 | -50.8
COc1cc(C(=O)NCC(c2cccs2)N2CCOCC2)cc(OC)c1OC (stereo not shown) | 11.5
Cc1ccc(/C=N/Nc2ccc(Cl)nn2)cc1 | -0.808
O=C(Nc1ccc(F)cc1)C1CCN(C(=O)c2ccc([N+](=O)[O-])cc2)CC1 | -4.16
COc1ccccc1/C=C1\C(=O)Nc2ccccc21 | 2.99
CCN1Cc2c(/C=C/c3ccccc3)nc3ccc(OC)cc3c2N(c2cccc(Cl)c2)C1 | -12.5
CCOc1ccc(OCCCC(=O)N(CC)CC(=O)Nc2c(F)cccc2F)cc1 | -5.99
COC(=O)c1cc(S(=O)(=O)NCc2ccc(Br)cc2)c[nH]1 | -16.1
CN(Cc1cnccn1)C(=O)CC1C(=O)NCCN1Cc1ccc(F)cc1Cl (stereo not shown) | 20
COc1ccccc1C(=O)Nc1ccc(S(=O)(=O)N2CCc3ccccc32)cc1 | -77
COc1ccc(N2CCN(CC(=O)c3c[nH]c4ccccc34)CC2)cc1 | 8.09
COC(=O)c1c(N)n(Cc2ccc(OC)cc2)c2nc3ccccc3nc12 | -34.1
N#Cc1ccc(C(=O)Nc2nc3ccccc3[nH]2)cc1 | 19
O=C(NCc1ccccc1OC(F)(F)F)C1CCC(=O)N(Cc2cccc(F)c2)C1 (stereo not shown) | -12.4
O=C(CSc1nc(=O)n2ccccc2n1)N1CCN(c2ccccc2)CC1 | -27.7
Cc1cc(O)cc2c1C(c1ccc(F)cc1)CC1(CC(C)(C)NC(=S)N1)O2 (stereo not shown) | 14.2
CC(C)Oc1cccc(C(=O)C2CCCN(C3CCOCC3)C2)c1 (stereo not shown) | -10.5
CCCCC(O)(CCN1CCOCC1)c1ccc(Cl)cc1.Cl (stereo not shown) | -66.5
Cl.OCCNc1nc(N2CCN(c3ccccc3)CC2)nc2ccccc12 | -74.6
